Measurements published in PubChem BioAssay (EPA / NIEHS).
Several values for one entry are separate records, joined by “and”; a condition that tells them apart may be missing. Identical values can stand only once. Inconclusive results are not listed. Some compounds were tested as several samples or in several runs, with calls that do not always agree. Activity calls are given as the source filed them. The calls were made as follows, unless noted: active = hit-call score of the fitted dose curve at least 0.9, where 1 is the maximum; inconclusive = response in the unintended direction; inactive = score below 0.9.

Tests used:
[1] = Tanguay_ZF_120hpf_CIRC_legacy: (Legacy) Oregon State University Tanguay Lab 120 Hour Post-fertilization zebrafish Assay for Circulatory Malformation (AID 2283651)
How it was run: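 Binary circulatory malformation call at 120 hpf by brightfield imaging of zebrafish larvae; chorion removed at 4 hpf, static exposure from 6 hpf in sealed dark plates at 28C, final DMSO 0.64%; non-mortality endpoints skipped if embryo died.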

[2] = Tanguay_ZF_120hpf_SWIM_legacy: (Legacy) Oregon State University Tanguay Lab 120 Hour Post-fertilization zebrafish Assay for Swim Bladder Malformation (AID 2283654);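 also: swim bladder malformation in each larva scored yes or no under brightfield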
How it was run: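 Tropical 5D embryos dechorionated at 4 hpf; 1 embryo/well from 6 hpf; static, sealed, dark exposure at 28C until 120 hpf; final DMSO 0.64%; 5uM trimethyltin chloride positive control; swim bladder defect recorded yes/no; dead embryos not scored.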

[3] = Tanguay_ZF_120hpf_TRUN_legacy: (Legacy) Oregon State University Tanguay Lab 120 Hour Post-fertilization zebrafish Assay for Truncated Body (AID 2283655)
How it was run: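 Tropical 5D wild-type embryos, dechorionated with pronase at 4 hpf, were placed singly in wells at 6 hpf and statically exposed at 28C until 120 hpf, final DMSO 0.64%. Truncated body was scored present/absent by brightfield microscopy.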

[4] = CCTE_Padilla_ZF_144hpf_TERATOSCORE: (Legacy) CCTE's 144 Hour Post-fertilization zebrafish Assay Teratoscore, Padilla Lab (AID 2283679; active = hit-call score of the fitted dose curve at least 0.9, where 1 is the maximum; inactive = score below 0.9;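 as to AC50: zebrafish embryos with chorions exposed by immersion from 6-8 hpf to 5 dpf with daily renewal; teratogenicity score from eye scoring of death hatching and malformations at 144 hpf; higher score means more developmental defects relative to DMSO baseline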)
How it was run: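 Larvae scored by eye at 144 hpf for death, hatching and malformations after a day in clean Hanks'. Before that, daily-renewed exposure at 80 uM (0.4% DMSO, 26C) from roughly 6-8 hpf through 5 dpf, 4 embryos per chemical.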

[5] = STM_H9_OrnithineISnorm_perc: Stemina devTOX quickPredict H9 human embryonic stem cell (hESC)-based Assay for Ornithine (ORN) Metabolite Biomarker, Normalized (AID 2283712; active = hit-call score of the fitted dose curve at least 0.9, where 1 is the maximum; inactive = score below 0.9;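 also: ornithine released into spent medium during last day measured by mass spectrometry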)
How it was run: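 Ornithine in spent medium from the last 24 h of a 72 h exposure, deproteinised and quantified by UPLC-HRMS against an isotope-labelled internal standard, expressed relative to 0.1% DMSO. Pluripotent H9 cells; compound refreshed every 24 h.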

[6] = STM_H9_CystineISnorm_perc: Stemina devTOX quickPredict H9 human embryonic stem cell (hESC)-based Assay for Cystine (CYSS) Metabolite Biomarker, Normalized (AID 2283713; active = hit-call score of the fitted dose curve at least 0.9, where 1 is the maximum; inactive = score below 0.9)
How it was run: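 Cystine in spent media from the last 24 h of a 72 h H9 hESC exposure (daily re-dosing), measured by UPLC-HRMS. Values normalized to isotopic internal standard, then to 0.1% DMSO; viability via CellTiter-Fluor.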

[7] = STM_H9_OrnCyssISnorm_ratio: Stemina devTOX quickPredict H9 human embryonic stem cell (hESC)-based Assay for Ornithine (ORN):Cystine (CYSS) Ratio (AID 2283714)
How it was run: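 UPLC-HRMS of spent media: ORN/CYSS ratio of internal-standard-normalized percentages, DMSO (0.1%) baseline. Pluripotent H9 hESCs, 72h exposure, daily re-dosing with fresh media; last 24h media collected.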

[8] = CEETOX_H295R_MTT_cell_viability: Viability Assessment in the CeeTox HT-H295R MTT Assay (AID 2283718; active = hit-call score of the fitted dose curve at least 0.9, where 1 is the maximum; inactive = score below 0.9)
How it was run: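 Human H295R adrenal cells, prestimulated 48 h with 10 uM forskolin, were exposed 48 h to chemicals in 0.1% DMSO. Viability was measured in the same wells by MTT (0.5 mg/ml, 4 h, 37 C), absorbance 570/650 nm, as percent of controls.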

[9] = Tanguay_ZF_120hpf_ActivityScore_legacy: (Legacy) Oregon State University Tanguay Lab 120 Hour Post-fertilization zebrafish Assay Score for Activity (AID 2283742)
How it was run: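 Dechorionated 5D embryos, one per well, static exposure 6–120 hpf, 28C, sealed and dark; final DMSO 0.64% (vol/vol). Brightfield binary scoring of mortality plus 18 endpoints; gain-of-signal fit versus DMSO baseline.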

[10] = ArunA_CellTiter_hNC: Viability Assessment in the ArunA Biomedical's Oris Neural Crest (hNC) Cell Migration Assay (AID 2283752)
How it was run: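 After a 72 h chemical exposure, viability of hNC cells is read with CellTiter Aqueous One and fitted as signal loss relative to DMSO. Cells were seeded at 60,000/well on Matrigel and cultured 16 h at 37 C beforehand.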

[11] = ArunA_CellTiter_hNP: Viability Assessment in the ArunA Biomedical's Oris Neural Crest (hNC) Cell Migration Assay (AID 2283753)
How it was run: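 Viability read with CellTiter 96 Aqueous One after 72 h chemical exposure of human hNP1 neuroprogenitors, which were plated on Matrigel in LIF/bFGF medium 16 h beforehand. Endpoint fitted in positive direction relative to DMSO.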

[12] = ArunA_Migration_hNP: ArunA Biomedical's Oris Neuroprogenitor (hNP) Cell Migration Assay (AID 2283754)
How it was run: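 Readout is calcein-AM fluorescence (ex494/em517) of cells migrating into the detection zone, relative to DMSO. hNP1 cells (H9-derived) grown on Matrigel behind stoppers 16 h, then stoppers pulled and chemical applied 72 h; cytochalasin D as control.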

[13] = ArunA_Migration_hNC: ArunA Biomedical's Oris Neural Crest (hNC) Cell Migration Assay (AID 2283755)
How it was run: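 Calcein-AM fluorescence (ex494 nm/em 517 nm) in the stopper-defined detection zone quantifies migration of hNC cells after 72 h chemical exposure; 60,000 cells/well plated on Matrigel with LIF and bFGF, 16 h pre-incubation. DMSO baseline.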

[14] = system: Thyroperoxidase (TPO), gene 54314; test: CCTE_Simmons_AUR_rTPO: CCTE's Amplex UltraRed Assay for Thyroperoxidase (TPO) Inhibition, Simmons Lab (AID 2283662);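 as to AC50: potency for loss of signal meaning inhibition of peroxidase activity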
How it was run: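 Cell-free peroxidase activity assay using rat thyroid gland microsomes with excess H2O2 (300 uM) and 25 uM Amplex UltraRed. Compounds tested from 5 nM to 87.5 uM; fluorescence measured after 30 min at 37C, analysed relative to DMSO baseline.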

[15] = CCTE_Simmons_CellTiterGLO_HEK293T: Viability Assessment in CCTE's Assays for Thyroperoxidase (TPO) Inhibition, Simmons Lab (AID 2283665);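 as to AC50: cells exposed to compound for 24 h before readout; actives reduce ATP signal below DMSO vehicle meaning cytotoxicity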
How it was run: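 Luciferase-coupled ATP content after 24 h exposure gives viability; 8-point series from 5 nM to 87.5 uM final in 0.5% DMSO. Human HEK293T cells, 1% FBS medium, three biological replicates, dichlone positive control.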

Measured: AC50

O=C(CCCN1CCC(O)(c2ccc(Cl)cc2)CC1)c1ccc(F)cc1
active: [4] 0.664 µM | [9] 4.09 µM | [11] 12.4 µM | [12] 50 µM and 61.7 nM | [13] 5.34 µM
inactive: [1] | [2] | [3] | [5] | [6] | [7] | [8] | [10] | [13]

CCC(C)c1ccccc1O (stereo not drawn)
inactive: [2] | [3] | [9]

O=C(c1ccccc1)c1ccccc1
inactive: [1] | [2] | [3] | [7] | [9]
active: [4] 15.1 µM

Cc1cc(C(=C2C=CC(=Nc3ccc(S(=O)(=O)O)cc3)C=C2)c2ccc(Nc3ccc(S(=O)(=O)O)cc3)cc2)cc(S(=O)(=O)O)c1N
inactive: [15]
active: [14] 29.4 µM

O=C1NS(=O)(=O)c2ccccc21
active: [5] 0.113 µM
inactive: [1] | [2] | [3] | [6] | [7] | [9]

CCCCCCCCCCCCCCC
inactive: [1] | [2] | [3] | [9]

OCC(CO)(CBr)CBr
not listed: [4] | [8] | [14] | [15]
inactive: all other assays above

NC(=NCCCCCCN=C(N)/N=C(\N)Nc1ccc(Cl)cc1)/N=C(\N)Nc1ccc(Cl)cc1
inactive: [14]
active: [15] 7.96 µM

CCCCCCCCCCCCOS(=O)(=O)O
active: [9] 11 µM
inactive: [1] | [2] | [3] | [4]

CS(=O)(=O)c1ccc([C@@H](CC2CCCC2)C(=O)Nc2cnccn2)cc1Cl
active: [4] 58.6 µM
inactive: [1] | [3] | [9]
